96 compounds from PubChem BioAssay AID1159524 (National Center for Advancing Translational Sciences (NCATS), 2015) can be followed below.

The whole screen tested about 410,000 compounds, of which about 5,100 (1.2%) were called active. Another 8% or so got no clear call; they are omitted. The sample holds actives, similar compounds and a random draw of the others, so the mix is not that of the screen. A number with no mark means an inactive call. Calls follow the shape of the full dose curve; tested in HEK293T cells.
% is scaled to controls: 0 for no effect and ±100 for the full control effect; potency is read from the fitted curve at half-maximal effect.

This assay is described as follows: High Throughput Screening for Foot and Mouth Disease Virus Antivirals. Also: read-out not given here; nearly all actives have a fitted effect of over 45% in size. As to conditions: FMDV antiviral cell-based qHTS; series mostly up to 57.9 µM; activity change, negative = inhibition: at the top concentration. Background: qHTS replaces the single test concentration by a dilution series.
As for `COc1ccc(-c2nn(C)c(=O)c3ccccc23)cc1CNC(=O)C1CCCCC1`, the “activity change, negative = inhibition” value was -10.7%. For the compound `CCNc1ncc2nc(CCc3ccccc3)c(=O)n(-c3ccc(OC)cc3)c2n1`, the “activity change, negative = inhibition” value is -10.2%. On the same count and under the same terms, the value for `CC1Cc2cc(S(=O)(=O)CCC(=O)NCc3ccc(Cl)cc3)ccc2N1C(=O)C1CC1` (stereo unspecified) was -1.27%.

`Cc1ccn2c(c1)nc(=O)c1cc(S(=O)(=O)N3CCC(C)CC3)ccc12`: the Potency is 11.2 µM (active). Regarding `CCc1nccn1S(=O)(=O)c1cccc([N+](=O)[O-])c1`, the “activity change, negative = inhibition” value is -18.2%. The same measure, in the same setting: the value for `COCCCN1C(=O)c2ccc(C(=O)Nc3ccc(OC)cc3OC)cc2C1=O` was -11.7%; that for `CC(=O)OC1CCC2(O)CC1(C)CCC1C2CC1(C)C` (stereo unspecified) was 1.53%.

For the compound `Cc1cc(C(=O)COC(=O)c2cccs2)c(C)n1-c1c(C)n(C)n(-c2ccccc2)c1=O`, the “activity change, negative = inhibition” value was 11.2%. Take `COc1ccc(CNC(=O)CSCc2nc(-c3ccccc3F)oc2C)cc1`: the “activity change, negative = inhibition” value is -18.8%. As for `CCN(C(=O)CSc1nnnn1-c1ccccc1OC)C1CCS(=O)(=O)C1` (stereo unspecified), the “activity change, negative = inhibition” value is 17.3%. Still for that read-out and setting: with `O=C(c1ccco1)N1CCC[C@@]2(CCN(Cc3nccs3)C2)C1` the figure was -20.5%; with `Cc1cc(C)n2nc(C(=O)Nc3cccc(S(=O)(=O)N4CCOCC4)c3)nc2n1`, -6.23%; with `CCCCSc1[nH]c(=O)c(C(=O)OCC)cc1C#N`, 5.15%. The same measure, in the same setting: the value for `O=C(c1ccco1)N1CCC[C@@]2(CCN(c3ccccc3)C2)C1` was -15.5%. In the case of `COc1ccc2c(c1OC)C(=O)OC2Nc1nc(-c2ccccc2)cs1` (stereo unspecified), the Potency is 15.8 µM (active).

Take `CCc1nc(C)cn1S(=O)(=O)c1cc([N+](=O)[O-])ccc1Cl`: the Potency was 20 µM (active). As for `COc1ccc(Cn2ccnc2SCC(=O)NCc2ccco2)cc1`, the “activity change, negative = inhibition” value was 11.3%. Still for that read-out and setting: with `COCCn1c(=O)c(-c2ccc(OC)cc2)nc2cnc(Oc3cccc(Cl)c3)nc21` the figure was 6.66%. `CCOC(=O)c1scc(-c2ccccc2)c1S(=O)(=O)Nc1ccccc1F`: the “activity change, negative = inhibition” value is 40%. The same measure, in the same setting: the value for `CSc1ccccc1N1CCN(CCCCCC(=O)NC2CCCc3ccccc32)CC1` (stereo unspecified) was -25%; that for `Cc1cnc(CNc2cc(-c3c(C)noc3C)ncn2)cn1` was 3.33%. The same measure, in the same setting: with `CCc1noc(C)c1C(=O)NCCN1Cc2cc(OC)ccc2OC(CC)C1` (stereo unspecified) the figure was 23%; with `CCCNc1ncnc2c1c(-c1ccccc1)cn2-c1ccc(OCC)cc1`, -19.6%. For the compound `Cc1[nH]c2ccccc2c1/C=C(/C#N)C(=O)NC(C)C`, the “activity change, negative = inhibition” value is -22.7%. On the same count and under the same terms, the value for `COCCNC(=O)c1ccc2c(c1)N=C(C)c1cc(C)ccc1S2` was -1.97%; that for `c1cnc(NC2C3CC4CC(C3)CC2C4)nc1` (stereo unspecified) was -9.27%. For `Cc1ccc(S(=O)(=O)n2nc(-c3ccc(Cl)cc3)nc2NCc2ccccc2)cc1`, the “activity change, negative = inhibition” value is 3.95%. On to `COc1cccc(N(CC(=O)NC2CCCC2)C(=O)CCCC(=O)Nc2ccccn2)c1`, for which the “activity change, negative = inhibition” value was 16.8%. `COc1ccc(CNC(=O)c2cc3cccc(OC)c3oc2=O)cc1`: the “activity change, negative = inhibition” value is -8.72%.

As for `CCCn1c(=N)n(CC(O)COc2ccccc2OC)c2ccccc21` (stereo unspecified), the “activity change, negative = inhibition” value was -14.5%. The same measure, in the same setting: the value for `O=C(CCCC(=O)N1CCN(c2cccc(Cl)c2)CC1)c1ccccc1` was 6.15%; that for `Cc1oc(-c2cccc(NC(=O)c3ccccc3)c2)nc1CNC(=O)c1cnc2ccccn2c1=O` was -11.7%.

In the case of `CN(Cc1cn(Cc2ccc(C(F)(F)F)cc2)nn1)C1CN(Cc2cn(Cc3ccc(C(F)(F)F)cc3)nn2)S(=O)(=O)C1` (stereo unspecified), the Potency is 17.8 µM (active). As for `CC(=O)c1ccc(NC(=O)c2ccc3c(Cl)c4c(nc3c2)CCCC4)cc1`, the Potency was 22.4 µM (active). As for `Cn1cc(-c2nc3cncnc3n(-c3ccccc3)c2=O)c2ccccc21`, the “activity change, negative = inhibition” value was -0.0407%. The same measure, in the same setting: the value for `CCOc1ccccc1C(=O)NCC(c1ccc(N(C)C)cc1)N1CCCC1` (stereo unspecified) was -27.2%; that for `CC(=O)OCC(=O)C1CCC2C3CCC4=CC(=O)CC[C@@]4(C)C3CC[C@]12C` (stereo partly specified) was -5.9%; that for `CC(C)C1=CC2=CC[C@@H]3[C@](C)(CO)CCC[C@]3(C)C2CC1` (stereo partly specified) was -11%.

In the case of `COc1ccccc1N1CCN(c2ncnc3sc(C)c(-c4ccccc4)c23)CC1`, the Potency is 20 µM (active). In the case of `Cc1ccc(C)c(OCCC(=O)Nc2cccc(S(=O)(=O)N3CCCC3)c2)c1`, the “activity change, negative = inhibition” value was 13%. On to `CNc1cc(-c2c(C)noc2C)ncn1`, for which the “activity change, negative = inhibition” value was -0.693%. For `Cc1ccc(NC(=O)c2nc(S(=O)(=O)Cc3cccc(C)c3)ncc2Cl)cc1`, the Potency is 25.1 µM (active). For `CC1CN/C(=C\C(=O)c2ccc(Br)cc2)C(=O)N1` (stereo unspecified), the Potency was 12.6 µM (active).

`CC(C)CCN1C(=O)c2ccc(C(=O)Nc3cccc(S(N)(=O)=O)c3)cc2C1=O`: the Potency is 28.2 µM (active).

`COc1ccc(-c2csc3nc(-c4ccccc4F)oc(=O)c23)cc1OC`: the Potency was 20 µM (active). As to `CN(C)c1ccc(-c2nc(NCCN3CCOCC3)c3ccccc3n2)cc1`, the “activity change, negative = inhibition” value was 14.2%. On the same count and under the same terms, with `Cc1ccc2oc(=O)c3cnn(CC(=O)N4CCN(c5cccc(Cl)c5)CC4)c3c2c1` the figure was -24.6%; with `CCCS(=O)(=O)NCc1c(C)ncc2c1CCN(C(=O)c1ccc(F)c(F)c1)C2`, -9.08%. Same read-out and setting: the value for `COc1ccc(CCNC(=O)CCCCn2c(=O)c3ccccc3n(Cc3ccccc3)c2=O)cc1OC` was 0%; that for `CCOc1ccc(NC(=O)CN(Cc2ccccc2)S(=O)(=O)c2ccc(Cl)cc2)cc1` was 5.09%; that for `COC1C[C@@H](O[C@@H]2C(C)C(=O)OC(C)C(C)C(O)C(C)C(=O)[C@@]3(CO3)CC(C)C(OC3OC(C)CC(N(C)C)C3O)C2C)OC(C)[C@@H]1O` (stereo partly specified) was -3.24%.

On to `CCc1c2c(nc3ccc(O)cc13)-c1cc3c(c(=O)n1C2)COC(=O)[C@]3(O)CC`, for which the “activity change, negative = inhibition” value was -11.9%. The same measure, in the same setting: with `O=C(c1cc(C(F)(F)F)cc(C(F)(F)F)c1)N1CCC2(CCCN(Cc3ccncc3)C2)CC1` the figure was -13.6%.

`CCOC(=O)C1=C(c2ccccc2)Nc2ncnn2C1c1ccc(Cl)cc1` (stereo unspecified): the “activity change, negative = inhibition” value is -11.9%. Still for that read-out and setting: the value for `Cc1ccc(S(=O)(=O)N2CCCc3cc(NS(=O)(=O)c4cc(C)ccc4C)ccc32)cc1` was 38.1%; that for `Cn1c(SCc2ccc(F)cc2)nnc1-c1ccncc1` was -6.09%. Regarding `Cc1cc(C)cc(Oc2nc3c(C)cccn3c(=O)c2/C=C(\C#N)C(=O)NC2CCS(=O)(=O)C2)c1` (stereo unspecified), the Potency is 22.4 µM (active). In the case of `Cc1onc(-c2c(F)cccc2Cl)c1C(=O)Nc1cccc(S(=O)(=O)N2CCCCC2)c1`, the “activity change, negative = inhibition” value was -23.2%. The same measure, in the same setting: the value for `COc1cccc(C2C(C(=O)Nc3ccc(C)cc3C)=C(C)Nc3c(C(=O)Nc4ccccc4)cnn32)c1` (stereo unspecified) was -7.93%.

`C=CS(=O)c1sc(Cl)c(N2CCOCC2)c1[N+](=O)[O-]` (stereo unspecified): the Potency was 28.2 µM (active). For `COCC1CCCN(Cc2ccc3c(c2)CN(C(=O)c2ccnn2C)CCO3)C1` (stereo unspecified), the “activity change, negative = inhibition” value was -9.53%. `CCCCOC(=O)CNc1nnc(SCC(=O)OCC)[nH]c1=O`: the Potency was 39.8 µM (active).

Turning to `Cc1cccn2c(CNCC(C)Oc3cccnc3)c(C(=O)N3CCOCC3)nc12` (stereo unspecified), the Potency is 4.47 µM (active). Same read-out and setting: with `CC1=C(/C=C/C(C)=C/C=C/C(C)=C/C=C/C=C(C)/C=C/C=C(C)/C=C/C2=C(C)CCCC2(C)C)C(C)(C)CCC1` the figure was 5.01 µM (active). For `CCOC(=O)C(=Cc1ccccc1)C(=O)c1ccccc1`, the Potency is 8.91 µM (active).

As for `Cc1c(NC(=O)C(C)(C)C)cccc1-c1nc2ccccc2s1`, the “activity change, negative = inhibition” value is -7.55%.

`O=C1/C(=C\c2ccc([N+](=O)[O-])cc2)CS(=O)(=O)C/C1=C/c1ccc([N+](=O)[O-])cc1`: the Potency is 2.24 µM (active).

For `O=C(NCCCN1CCN(c2cccc(Cl)c2)CC1)c1nnc(Cc2ccc(F)cc2Cl)o1`, the “activity change, negative = inhibition” value was -29.1%. For the compound `COC(=O)N1CCC2(CCCN(c3ccncc3)C2)CC1`, the “activity change, negative = inhibition” value was -9.77%. In the case of `COC(=O)c1cnc(N2CCN(c3ccccc3OC)CC2)c2ccccc12`, the “activity change, negative = inhibition” value is -10.8%. Turning to `O=C(c1cn(CC2CCCN(Cc3cc4ccccc4s3)C2)nn1)N1CCCC1` (stereo unspecified), the “activity change, negative = inhibition” value was -5.43%. As to `CCN(CC)CCCC(C)Nc1ccnc2cc(Cl)ccc12` (stereo unspecified), the “activity change, negative = inhibition” value is -1.25%. Consider `CN1[C@@H]2CC[C@H]1CC(OC(=O)c1cc(Cl)cc(Cl)c1)C2` (stereo partly specified), for which the “activity change, negative = inhibition” value is -22.1%. For `CC(=O)c1c(C)[nH]c(C(=O)Nc2cc(S(=O)(=O)N(C)C)ccc2C)c1C`, the “activity change, negative = inhibition” value is -11.7%.

`COc1ccc(C(=O)Nc2nc(-c3ccc(S(=O)(=O)N4CCOCC4)cc3)cs2)cc1`: the Potency was 7.94 µM (active).

In the case of `COc1ccc(C)cc1NC(=O)CCc1c(C)nn(-c2ccc(N3CCOCC3)nn2)c1C`, the Potency entry was “inactive”.

Consider `Cc1ccc(S(=O)(=O)N2CCOCC2)cc1NC(=O)c1ccncc1`, for which the “activity change, negative = inhibition” value was -18.2%. Same read-out and setting: with `Cc1ccc(Cl)c(OCC(=O)N(C)CC(=O)Nc2ccc(N3CCOCC3)cc2)c1` the figure was -9.29%; with `Cc1ccc(NC(=O)Nc2sc3nc4n(c(=O)c3c2C)CCC(C)CC4)c(Cl)c1` (stereo unspecified), -23.1%; with `CCn1cc(C(=O)NCc2ccccc2)c(=O)c2cc(S(=O)(=O)N3CCCCC3)ccc21`, -15.6%.

Take `O=C(c1ccccc1)N1CCN(c2cc(-c3ccccc3)nc3cc(-c4cccc(Cl)c4)nn23)CC1`: the Potency was 25.1 µM (active).

Take `CC1CCC(N2CC(=O)N(CCC3=CCCCC3)C(c3ccc(F)cc3)C2=O)CC1` (stereo unspecified): the “activity change, negative = inhibition” value is -21.5%. On to `CCCCOc1ccc(C(=O)Nc2cccc(-c3nc4ccccc4o3)c2C)cc1`, for which the “activity change, negative = inhibition” value is -21.3%. Same read-out and setting: the value for `O=C(CSc1nc(=O)n(Cc2cccnc2)c2c1CCC2)Nc1ccc(F)cc1F` was 22.1%; that for `COc1cccc(Cn2c(=O)c(-c3ccccc3)nc3cnc(OC)nc32)c1` was -2.17%; that for `Cc1ccc(-c2nc(S(=O)(=O)c3ccc(C)cc3)c(N3CCCCCC3)o2)cc1` was 45.5%. With `CS(=O)(=O)N1CCC2(CCN(c3ccncc3)CC2)CC1`, the “activity change, negative = inhibition” value was -17.3%. As for `CC(C)OC(=O)c1ccc(COc2ccc3ccc(=O)oc3c2)o1`, the “activity change, negative = inhibition” value was 40.6%. Same read-out and setting: the value for `OC[C@@H]1CN(C2CCCC2)C[C@H](n2cnc3c(NC4CCC4)ncnc32)O1` was -7.88%. With `NS(=O)(=O)c1ccc(CCNC(=O)c2ccc(Cl)c(S(=O)(=O)N3CCCCCC3)c2)cc1`, the Potency is 14.1 µM (active). Consider `CCOC(=O)C1CCN(C(=O)Nc2cccc(OC)c2)CC1`, for which the “activity change, negative = inhibition” value was 20%. Same read-out and setting: with `COCCn1c(=O)c(C)nc2cnc(N(C)C)nc21` the figure was -13.5%. On to `CCN(CC)CCCC(C)n1c2nc(=O)[nH]c(=O)c-2nc2cc(Cl)ccc21` (stereo unspecified), for which the Potency was 11.2 µM (active). Take `CCSc1ncc(Cl)c(C(=O)Nc2c(C(=O)c3ccccc3)oc3ccccc23)n1`: the “activity change, negative = inhibition” value is -1.81%. On to `Cc1nc2cnc(Nc3ccccc3)nc2n(C[C@H]2CCCO2)c1=O`, for which the “activity change, negative = inhibition” value is -12.6%. For `COc1ccc2[nH]cc(CCNc3nc(-c4cccc(NS(C)(=O)=O)c4)nc4ccccc34)c2c1`, the “activity change, negative = inhibition” value is -8.4%.
